IL-1B inflam inh – qHTS for Inhibitors of Inflammasome Signaling: IL-1-beta AlphaLISA Primary Screen | THP-1 LPS/ATP IL-1B secretion, AlphaLISA, 16 h; stronger effect = lower value | activity change, % at 57.5 µM | 360,000 tested, 4.7% active; in the data active = activity change below about -50%; inconclusive = mostly about -30% to -49%; also: % is scaled to controls: 0 for no effect and ±100 for the full control effect
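THP-1 cells pretreated 1 hr with compounds (up to 57.5 uM final), then stimulated with LPS (250 ng/mL final) plus ATP (1.25 mM final); secreted IL-1B measured by AlphaLISA after 16 hr, decreased signal indicating inhibition.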
ATXN2 expr inh – Primary qHTS for Inhibitors of ATXN expression. HEK-293 ATXN2-luciferase reporter, luminescence, 24 h. Potency, µM (series often up to 57 µM), without a hit: at the highest dose activity change, negative = inhibition, actives largely listed as inhibitors. 360,000 tested, 0.72% active. AID 1745845, 2022; also: potency is read from the fitted curve at half-maximal effect; % is scaled to controls: 0 for no effect and ±100 for the full control effect; nearly all actives have a fitted effect of over 55% in size
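qHTS (up to 57 uM final) was run with 24 h compound exposure of reporter cells at 37 °C. Each well was multiplexed: SteadyGlo luminescence measured ATXN2-luciferase expression after a fluorogenic Gly-Phe-AFC viability readout (25 uM final).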
Integrin act MD – qHTS for Activators of Integrin-Mediated Alleviation for Muscular Dystrophy; alpha7betagal myoblasts, beta-gal FDG fluorescence, 48 h; Potency, µM (top dose mostly 38.3 µM), for the others: at the highest dose activation, hits mostly activators; 350,000 tested, 0.064% active; AID 624291, 2012;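 also: potency is read from the fitted curve at half-maximal effect; 100% = response of the positive control SU9516; nearly all actives have a fitted effect of over 60% in size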
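Alpha7betagal+/- myoblasts (passage 13) were plated 16-24 hr, then exposed to compounds (1:260 dilution of DMSO stock) for 48 hours at 37C. After MPER lysis, β-galactosidase reporter activity was read as FDG fluorescence (ex 480/em 540) after 30 minutes.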
DRD3 agonist – qHTS of D3 Dopamine Receptor Agonist: qHTS; AID 652048, 2013; D3R DiscoveRx beta-arrestin cells, luminescence, 90 min; 410,000 tested, 0.58% active; max activation, %; in the data active = max activation above about 30%; also: 0% is about no effect
Target sequence (P35462 whole entry, looked up): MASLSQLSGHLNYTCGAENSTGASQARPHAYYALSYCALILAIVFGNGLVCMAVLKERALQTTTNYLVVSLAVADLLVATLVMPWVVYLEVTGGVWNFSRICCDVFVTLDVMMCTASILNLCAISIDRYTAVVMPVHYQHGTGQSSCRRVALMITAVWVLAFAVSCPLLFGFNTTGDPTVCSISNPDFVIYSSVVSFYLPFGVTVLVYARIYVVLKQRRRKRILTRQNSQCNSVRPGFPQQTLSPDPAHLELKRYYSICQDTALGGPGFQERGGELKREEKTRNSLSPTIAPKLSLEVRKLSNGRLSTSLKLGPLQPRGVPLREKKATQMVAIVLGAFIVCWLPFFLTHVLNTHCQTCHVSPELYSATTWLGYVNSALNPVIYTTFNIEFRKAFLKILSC
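Agonist mode: compounds and dopamine controls were applied to plated cells for 90 min at 37 degrees C after an overnight attachment at 1500 cells/well. Luminescent read-out followed 30 - 60 minutes at room temperature with DiscoveRx detection reagent.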
ATXN viability – Viability Counterscreen for Primary qHTS for Inhibitors of ATXN expression | S2 cells (HEK-293 line with an ATXN2-luciferase reporter) viability, CellTiter-Fluor protease fluorescence, 24 h | Potency, µM (series often up to 56.7 µM), hits mostly cytotoxic | 400,000 tested, 0.49% active | AID 651635, 2014; also: potency is read from the fitted curve at half-maximal effect; nearly all actives have a fitted effect of over 40% in size
DRD3 antagonist – qHTS of D3 Dopamine Receptor Antagonist: qHTS; D(3) dopamine receptor (Homo sapiens), P35462; D3R cells, DiscoveRx beta-arrestin luminescence, antagonist mode; stronger effect = lower value; max response, negative = inhibition, %; 360,000 tested, 2.5% active; in the data active = max response below about -50%; inconclusive = no clear call, values can overlap the other calls; also: % is scaled to controls: 0 for no effect and ±100 for the full control effect
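Cells expressing the human receptor were seeded at 1500 cells/well, incubated overnight at 37 degrees C in 5% CO2, then exposed to library compounds with dopamine controls for 90 minutes at 37 degrees C before luminescent detection.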
The depositor's hits bear a star; i = inactive; ? = inconclusive; / = no result given; ! = not active in a repeat; [ ] = dose if it differs, or a comment. The list is not random: actives were taken first. Their share in the collection is about 7%. Unless noted, calls follow the shape of the dose curve; as a rule, active = well fitted curve in the direction sought with a large enough effect; inconclusive = small, poorly fitted or top-dose-only effect, or another doubt; inactive = no such curve, though single readings can be large; an effect the other way counts as inactive or inconclusive.

SMILES	IL-1B inflam inh	ATXN2 expr inh	Integrin act MD	DRD3 agonist	ATXN viability	DRD3 antagonist
Cc1sc2ncnc(N3CCC(C(=O)N(C)CC(=O)Nc4cccc(F)c4)CC3)c2c1C	?	/	6%	-1	i	22
O=c1c2c3c(sc2nc2n1CCC2)CCCCC3	30	7%	0%	5	i	0
CC(C)c1cccc(C(C)C)c1OCCCCN1CCCC1	-1	-13%	5%	-14	i	-58*
CON/C=C(\C=Nc1ccccc1)c1ncc(C(F)(F)F)cc1Cl	6	14%	4%	-3	i	-7
CC(C)SC1=NC(C)(C)C=C(/C=C/c2ccc(Cl)cc2Cl)N1	-113*	-37%	12%	9	i	-6
CCN1CCCC1CNC(=O)c1cc2ccc(OC)cc2[nH]1 (centres undefined)	36	7%	20%	-8	i	-15
c1ccc2c(c1)OCC(c1nnc3sc(-c4cnccn4)nn13)O2 (centres undefined)	-2	4%	-19%	30*	i	21
CC1CCN(S(=O)(=O)c2cnc(Cl)c(Br)c2)CC1	-65*	-5%	-5%	3	i	6
Fc1c(F)c(C(F)(F)F)c(F)c(F)c1N/N=C\c1cccs1	-74*	-8%	5%	3	i	22
Cc1cc(C)cc(-n2nnnc2SCC(=O)Nc2cccc(NC(=O)c3ccco3)c2)c1	-52*	-6%	-6%	0	?	-24
Cc1ccc(-c2nc3ccc(C)cn3c2Cc2ccccc2C(F)(F)F)cc1	-28	-32%	/	-16	?	-13
Cc1c(C(=O)N2CC[C@@H](N3CCC(O)CC3)[C@H](O)C2)[nH]c2ccc(Cl)cc12	-54*	-21%	-42%	5	i	12
O=C(Nc1ccc(S(=O)(=O)N2CCCCC2c2cccnc2)cc1)c1ccc(Br)cc1 (centres undefined)	/	14µM*	/	1	11µM*	/
CCOc1ccc(OC(=O)NC(c2ccccc2)C(Cl)(Cl)Cl)cc1 (centres undefined)	28	-7%	-2%	1	i	-6
O=C(OCn1ncc(Cl)c(Cl)c1=O)c1cccc(C(F)(F)F)c1	-101*	?	-67%	-6	/	-71*
Brc1ccc(CNCCCSc2ncccn2)cc1	-1	-31%	-34%	-18	?	-77*
N=c1c2c(ncn1CCCO)Oc1c(ccc3ccccc13)C2c1ccccc1 (centres undefined)	-28	/	-65%	-2	14µM*	-12
Cc1ccc(C)c(-n2nnnc2Sc2nc([N+](=O)[O-])nn2C)c1	11	0%	-47%	-27	i	-3
CCC1CCCN1Cn1cnc2c([nH]c3ccccc32)c1=O (centres undefined)	-1	6%	0%	-10	i	8
Cc1nn(Cc2ccccc2)c(C)c1C(=O)OCC(=O)c1cc(C)n(C2CC2)c1C	-58*	?	5%[7.66 µM]	-16	i	34
COc1ccc(NC(NC(=O)c2ccc(OC)cc2)C(Cl)(Cl)Cl)cc1 (centres undefined)	-78*	-3%	-34%	2	i	0
CC(C)(C)N(Cc1ccccc1)C(=O)COC(=O)CN1C(=O)C2CC=CCC2C1=O (centres undefined)	11	5%	7%	3	i	2
CCCn1c(=N)n(CC(=O)c2cccs2)c2ccccc21	-19	-12%	-7%	-6	i	-4
Cc1c(Br)c([N+](=O)[O-])nn1CC(=O)Nc1sc2c(c1C(=O)OC(C)C)CCCC2	13	-13%	12%	3	?	15
OCC1(Cc2ccccc2F)CCCN(CCc2ccccc2)C1 (centres undefined)	11	-15%	-31%	-19	i	0
SMILES	IL-1B inflam inh	ATXN2 expr inh	Integrin act MD	DRD3 agonist	ATXN viability	DRD3 antagonist
Cc1ccc(Nc2ncc(C(=O)NCCCN3CCN(C)CC3)c3ccccc23)cc1Cl	-78*	-38%	-53%	-17	i	0
CC(C)CN1C(=O)CSCC1(C)C(=O)NCc1ccccc1 (centres undefined)	43	/	/	2	/	-1
COc1cccc(CC2(CO)CCCN(Cc3ccc(C)s3)C2)c1 (centres undefined)	-6	-43%	-10%	-24	i	?
COCCCNC(=O)c1ccc(N2CCOCC2)c(NS(=O)(=O)c2ccc(OC)cc2)c1	16	10%	-16%	5	i	-73*
C/C=C(\C)CN1CCN(c2ccccc2)CC1	-3	-9%	8%	-7	i	-71*
O=C(Cn1cc(COc2ccc(Br)cc2)nn1)c1ccc(O)cc1	3	-33%	38%	-9	i	16
CCOC(=O)c1ccsc1NC(=O)CCS(=O)(=O)c1ccccc1	-82*	-9%	-29%	-17	i	-12
Cc1ccc(OCC(O)CN2CCc3ccccc3C2)c(C)c1 (centres undefined)	-1	/	-8%	-19	i	-104*
Cc1ccc2c(c1)cc1c(=O)n(CC(=O)N3CCCC3)nc(C)n12	-8	5%	-25%	-7	i	24
CCCCCCCCNCCS(=O)(=O)NC1CCCCC1	-70*	?	-43%	-37	?	-91*
CNc1ccc(-c2cccc([N+](=O)[O-])c2)cn1	-8	-12%	/	-8	i	-59*
CCOc1ccc(C(C)=O)cc1COc1ccc(-n2cnnn2)cc1	-57*	-17%	5%	-6	i	11
Cc1cccc(OCC(=O)Nc2ccc3oc(-c4ccccc4F)nc3c2)c1	/	-7%	/	3	?	/
O=C(O)c1ccc(-n2c(-c3cc(-c4ccco4)[nH]n3)n[nH]c2=S)cc1	13	1%	3%	-11	i	-91*
Cc1ccccc1C(=O)N1CCC(C(=O)N(C)CCOc2ccccc2)CC1	-5	-8%	-4%	-6	?	-13

Source: PubChem BioAssay (National Center for Advancing Translational Sciences (NCATS))
